Laboratory results: PubChem BioAssay (NCI)
This is part of a sample that, as a whole, favours compounds with a hit. Of some 79,000 tested, about 15% had one in any assay. Activity calls are given as the source filed them. Cut-off read from the data, not from the text of the source: active = growth inhibition above about 70%; inactive = the rest.

Experiments:
[1] = NCI Yeast Anticancer Drug Screen. Data for the wt1 strain (AID 149);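 note: 0% = growth of vehicle-treated wt1 cultures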; conditions: S. cerevisiae wt1 strain (SPY 50644) growth inhibition, hits give high values
Procedure, shortened: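 The wt1 strain was treated with compounds, and growth was compared with vehicle-treated cultures to give inhibition.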

[2] = NCI Yeast Anticancer Drug Screen. Data for the rad50 strain (AID 155);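 note: 0% = growth of vehicle-only cultures of the same strain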; conditions: S. cerevisiae rad50 strain growth inhibition, hits give high values
Procedure, shortened: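 Cells are treated with compound, grown, and their growth is then scored against vehicle-only cultures of the same repair-deficient yeast strain.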

[3] = NCI Yeast Anticancer Drug Screen. Data for the mec2-1 strain (AID 157); conditions: S. cerevisiae mec2-1 strain, hits give high values
Procedure, shortened: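 Vehicle-treated cultures served as reference for growth inhibition of compound-exposed mec2-1 yeast.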

[4] = NCI Yeast Anticancer Drug Screen. Data for the rad14 strain (AID 159);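 note: 0% = growth of vehicle-treated control cultures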; conditions: S. cerevisiae rad14 strain growth inhibition, hits give high values
Procedure, shortened: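 Readout: yeast growth inhibition, referenced to vehicle-only cultures. Strain bears a defined alteration in DNA damage repair.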

[5] = NCI Yeast Anticancer Drug Screen. Data for the sgs1 mgt1 strain (AID 161);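 note: 0% = growth of cultures given vehicle only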; conditions: S. cerevisiae sgs1 mgt1 strain, hits give high values
Procedure, shortened: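 Mutant yeast exposed to compound; growth scored against vehicle-only wells.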

[6] = NCI Yeast Anticancer Drug Screen. Data for the CLN2oe strain (AID 163);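 note: 0% = growth of vehicle-only control cultures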; conditions: S. cerevisiae CLN2oe strain, hits give high values
Procedure, shortened: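 Inhibition relative to vehicle-treated yeast is reported. Cells: strain with genetic alteration in cell-cycle control, grown with compound.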

[7] = NCI Yeast Anticancer Drug Screen. Data for the cln2 rad14 strain (AID 165);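 note: 0% = growth equal to vehicle treated cultures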; conditions: S. cerevisiae cln2 rad14 strain, hits give high values
Procedure, shortened: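 Each compound was tested on cln2 rad14 yeast. Inhibition of growth was calculated against vehicle-exposed controls.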

[8] = NCI Yeast Anticancer Drug Screen. Data for the bub3 strain (AID 167); conditions: S. cerevisiae bub3 mutant strain, hits give high values
Procedure, shortened: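 Part of a panel of yeast mutants defective in DNA damage repair or cell cycle regulation. Each strain is grown with compound, and inhibition is calculated relative to solvent-treated cultures.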

[9] = NCI Yeast Anticancer Drug Screen. Data for the wt2 strain (AID 169);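 note: 0% = growth of vehicle-treated yeast cultures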; conditions: S. cerevisiae wt2 strain growth inhibition, hits give high values
Procedure, shortened: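 Inhibition of yeast growth was determined after compound treatment, normalised to controls receiving only vehicle.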

[10] = NCI Yeast Anticancer Drug Screen. Data for the mlh1 strain (AID 171);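 note: 0% = growth of vehicle-treated control cultures of the same strain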; conditions: S. cerevisiae mlh1 strain growth inhibition, hits give high values
Procedure, shortened: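 Vehicle-normalised growth inhibition of a repair- or checkpoint-altered yeast strain following compound treatment.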

[11] = NCI Yeast Anticancer Drug Screen. Data for the sgs1 strain (AID 173);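 note: 0% = growth of vehicle-only control cultures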; conditions: S. cerevisiae sgs1 mutant, hits give high values
Procedure, shortened: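 Screen format: yeast with repair or checkpoint alterations, compound exposure, growth read relative to vehicle.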

[12] = NCI Yeast Anticancer Drug Screen. Data for the mlh1 rad18 strain (AID 175); conditions: S. cerevisiae mlh1 rad18 strain growth inhibition, hits give high values
Procedure, shortened: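 Vehicle-treated cultures served as the reference for growth inhibition in a yeast strain carrying DNA damage repair alterations exposed to each compound.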

[13] = NCI Yeast Anticancer Drug Screen. Data for the rad18 strain (AID 177); conditions: S. cerevisiae rad18 mutant growth inhibition, hits give high values
Procedure, shortened: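 Test articles were incubated with altered yeast defective in DNA damage repair. Results are given as inhibition of growth versus vehicle.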

[14] = at 5.0 µM (retest, dose inferred, filed as 0.5)
[15] = at 50.0 µM (retest, dose inferred, filed as 5.0)

Measured: growth inhibition

COc1ccc(/C=C2\S/C(=N/Nc3nc(-c4ccccc4)cs3)NC2=O)cc1OC
active: [1]; at 3.7 µM 90% | [1]; at 11.0 µM 97% | [1]; at 33.0 µM 96% | [1]; at 100.0 µM 95% | [2]; at 3.7 µM 87% | [2]; at 11.0 µM 96% | [2]; at 33.0 µM 97% | [2]; [15] 93% | [2]; at 50.0 µM 95.2% | [2]; at 100.0 µM 93% | [3]; at 1.2 µM 82% | [3]; at 3.7 µM 88% | [3]; at 11.0 µM 96% | [3]; at 33.0 µM 97% | [3]; [15] 87% | [3]; at 50.0 µM 95.5% | [3]; at 100.0 µM 94% | [4]; at 11.0 µM 84% | [4]; at 33.0 µM 93% | [4]; at 100.0 µM 92% | [5]; [15] 90% | [5]; at 50.0 µM 95.7% | [6]; at 3.7 µM 79% | [6]; at 11.0 µM 96% | [6]; at 33.0 µM 98% | [6]; at 100.0 µM 97% | [7]; [15] 95% | [7]; at 50.0 µM 91% | [8]; at 1.2 µM 82% | [8]; at 3.7 µM 93% | [8]; [14] 94% | [8]; at 11.0 µM 97% | [8]; at 33.0 µM 97% | [8]; [15] 98% | [8]; at 50.0 µM 98.3% | [8]; at 100.0 µM 97% | [9]; at 3.7 µM 79% | [9]; at 11.0 µM 97% | [9]; at 33.0 µM 95% | [9]; at 100.0 µM 96% | [10]; at 3.7 µM 75% | [10]; at 11.0 µM 96% | [10]; at 33.0 µM 94% | [10]; at 100.0 µM 88% | [11]; at 3.7 µM 73% | [11]; at 11.0 µM 88% | [11]; at 33.0 µM 95% | [11]; at 100.0 µM 92% | [12]; [15] 97% | [12]; at 50.0 µM 98.5% | [13]; at 3.7 µM 83% | [13]; at 11.0 µM 97% | [13]; at 33.0 µM 96% | [13]; at 100.0 µM 90%
inactive: [1]; at 1.2 µM 50% | [2]; at 1.2 µM 59% | [2]; [14] -4% | [3]; [14] -8% | [4]; at 1.2 µM 20% | [4]; at 3.7 µM 45% | [5]; [14] -4% | [6]; at 1.2 µM 44% | [7]; [14] 11% | [9]; at 1.2 µM 22% | [10]; at 1.2 µM 13% | [11]; at 1.2 µM 32% | [12]; [14] 12% | [13]; at 1.2 µM 35%
